# Reference: PubChem BioAssay (NCATS)
# Records with an inconclusive call do not appear. Entries that show only a call come without a potency. Unmarked numbers belong to inactive results. The source made the active and inactive calls. The call rests on the fitted dose curve; in most records, active means well fitted cell-killing curve with a large enough effect; inconclusive means small, poorly fitted or top-dose-only effect, or effect the other way; inactive means flat fitted curve, though single readings scatter.
# Test system: C33A
# Experiment: Primary qHTS to identify gynecologic anti-cancer compounds using libraries of approved drugs and bioactive compounds (AID 1345084); further: nearly all actives have a fitted effect of over 55% in size
# Settings: Gynecologic cancer cell panel viability, ATPlite luminescence, 48 h; series mostly up to 57.5 µM
# How it was run: (§1)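 48 h compound exposure at 37 C, 5% CO2; five-point qHTS. ATPlite luminescence readout of cell ATP.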
SMILES,Potency,"activity change, negative = cytotoxicity"
Cc1ncc([N+](=O)[O-])n1CC(O)CCl (configuration not stated),inactive,–
C[C@@H]1CCN(C(=O)[C@H](CCCN=C(N)N)NS(=O)(=O)c2cccc3c2NC[C@H](C)C3)[C@@H](C(=O)O)C1,inactive,–
C[C@H](NC(CCc1ccccc1)C(=O)O)C(=O)N1CCC[C@H]1C(=O)O (some centres not stated),inactive,–
Oc1ccc(C(O)CNCCCCCCNCC(O)c2ccc(O)c(O)c2)cc1O (configuration not stated),inactive,–
CCCCC(CC)COC(=O)c1ccccc1O (configuration not stated),inactive,–
N[C@H](C(=O)O)c1ccc(O)cc1,inactive,–
NC(=O)NC(=O)Cc1ccccc1,inactive,–
C#CCN(C)Cc1ccccc1,inactive,–
NS(=O)(=O)c1cc2c(cc1C(F)(F)F)NC(Cc1ccccc1)NS2(=O)=O (configuration not stated),inactive,–
O=C1N=C(O)CN1/N=C/c1ccc(-c2ccc([N+](=O)[O-])cc2)o1,inactive,–
CCCCCCCCCCCCCCCCCCOCC(O)CO (configuration not stated),inactive,–
NCCNCCNCCNCCN,–,13.2% [at 11.6 µM]
CN(C)CCCO[C@@H]1[C@H]2OC(C)(C)O[C@H]2O[C@@H]1C(O)CO (some centres not stated),inactive,–
OC[C@H]1O[C@@H](O[C@@H]2[C@@H](CO)O[C@](O)(CO)[C@H]2O)[C@H](O)[C@@H](O)[C@H]1O,inactive,–
N[C@@H](CSSC[C@H](N)C(=O)O)C(=O)O,–,7.09% [at 0.462 µM]
CC1(C)CO[C@@H](CC(=O)O)CN1,inactive,–
CC1=C(C/C=C(\C)CCC[C@H](C)CCC[C@H](C)CCCC(C)C)C(=O)c2ccccc2C1=O,inactive,–
COc1cc(C(=O)N2CCOCC2)cc(OC)c1OC,inactive,–
CCCCC/C(C=O)=C\c1ccccc1,inactive,–
CC(=O)Nc1ccc(/C=N/NC(N)=S)cc1,inactive,–

SMILES,Potency,"activity change, negative = cytotoxicity"
O=C1OC(OC(=O)c2cccnc2Nc2cccc(C(F)(F)F)c2)c2ccccc21 (configuration not stated),inactive,–
O=C(O)CN1C(=O)c2cccc3cccc(c23)C1=O,inactive,–
CN1[C@@H]2CC[C@H]1CC(OC(=O)C(O)c1ccccc1)C2 (some centres not stated),inactive,–
O=C(Oc1ccccc1C(=O)O)c1ccccc1O,inactive,–
CC(COc1ccccc1)NC(C)C(O)c1ccc(O)cc1 (configuration not stated),inactive,–
CCN(CC)CCOC(=O)C1(C2CCCCC2)CCCCC1,inactive,–
Cc1cc(O)cc2c1O[C@](C)(CCC[C@H](C)CCC[C@H](C)CCCC(C)C)CC2,inactive,–
O=S(=O)(O)c1cc(I)c(O)c2ncccc12,inactive,–
Cc1ncc(COP(=O)(O)O)c(C=O)c1O,inactive,–
CO/N=C(\C(=O)N[C@@H]1C(=O)N2C(C(=O)O)=C(CSc3nc(=O)c(O)nn3C)CS[C@H]12)c1csc(N)n1,inactive,–
O=C(O)COc1nn(Cc2ccccc2)c2ccccc12,inactive,–
CCCc1c(OCCCCc2nn[nH]n2)ccc(C(C)=O)c1O,inactive,–
COc1ccc2cc1Oc1cc3c(cc1OC)CC[N+](C)(C)[C@H]3Cc1ccc(cc1)Oc1c(OC)c(OC)cc3c1[C@@H](C2)[N+](C)(C)CC3,inactive,–
NC1CCN(c2cccc(Cl)n2)CC1,inactive,–
Nc1cc(=O)[nH]c(N)n1,inactive,–
CC(O)COc1ccccc1 (configuration not stated),inactive,–
CC1CC(OC(=O)C(O)c2ccccc2)CC(C)(C)N1C (configuration not stated),inactive,–
O=C1O[C@H](CO)[C@@H](O)[C@H](O)[C@H]1O,inactive,–
NC(CSCC(=O)O)C(=O)O (configuration not stated),inactive,–

# Test system: CAOV3
# Experiment: as above
# Settings: Gynecologic cancer cell panel viability, ATPlite luminescence, 48 h; series mostly up to 57.5 µM
# How it was run: as §1
SMILES,Potency,"activity change, negative = cytotoxicity"
Cc1ncc([N+](=O)[O-])n1CC(O)CCl (configuration not stated),inactive,–
C[C@@H]1CCN(C(=O)[C@H](CCCN=C(N)N)NS(=O)(=O)c2cccc3c2NC[C@H](C)C3)[C@@H](C(=O)O)C1,inactive,–
C[C@H](NC(CCc1ccccc1)C(=O)O)C(=O)N1CCC[C@H]1C(=O)O (some centres not stated),inactive,–
Oc1ccc(C(O)CNCCCCCCNCC(O)c2ccc(O)c(O)c2)cc1O (configuration not stated),inactive,–
NC(=O)NC(=O)Cc1ccccc1,inactive,–
C#CCN(C)Cc1ccccc1,inactive,–
NS(=O)(=O)c1cc2c(cc1C(F)(F)F)NC(Cc1ccccc1)NS2(=O)=O (configuration not stated),inactive,–
O=C1N=C(O)CN1/N=C/c1ccc(-c2ccc([N+](=O)[O-])cc2)o1,inactive,–
CCCCCCCCCCCCCCCCCCOCC(O)CO (configuration not stated),inactive,–
CN(C)CCCO[C@@H]1[C@H]2OC(C)(C)O[C@H]2O[C@@H]1C(O)CO (some centres not stated),inactive,–
N[C@@H](CSSC[C@H](N)C(=O)O)C(=O)O,–,-5.94% [at 0.462 µM]
CCCCC/C(C=O)=C\c1ccccc1,inactive,–
CC(=O)Nc1ccc(/C=N/NC(N)=S)cc1,inactive,–
O=C1OC(OC(=O)c2cccnc2Nc2cccc(C(F)(F)F)c2)c2ccccc21 (configuration not stated),inactive,–
CN1[C@@H]2CC[C@H]1CC(OC(=O)C(O)c1ccccc1)C2 (some centres not stated),inactive,–
CC(COc1ccccc1)NC(C)C(O)c1ccc(O)cc1 (configuration not stated),inactive,–
CO/N=C(\C(=O)N[C@@H]1C(=O)N2C(C(=O)O)=C(CSc3nc(=O)c(O)nn3C)CS[C@H]12)c1csc(N)n1,inactive,–
CCCc1c(OCCCCc2nn[nH]n2)ccc(C(C)=O)c1O,inactive,–
COc1ccc2cc1Oc1cc3c(cc1OC)CC[N+](C)(C)[C@H]3Cc1ccc(cc1)Oc1c(OC)c(OC)cc3c1[C@@H](C2)[N+](C)(C)CC3,inactive,–
NC1CCN(c2cccc(Cl)n2)CC1,inactive,–
Nc1cc(=O)[nH]c(N)n1,inactive,–
CC(O)COc1ccccc1 (configuration not stated),inactive,–
CC1CC(OC(=O)C(O)c2ccccc2)CC(C)(C)N1C (configuration not stated),inactive,–
